IDH1 R132H inh – qHTS for Inhibitors of mutant isocitrate dehydrogenase 1 (IDH1): qHTS. IDH1-R132H enzyme, NADPH consumption, diaphorase/resazurin fluorescence. Potency, µM (doses to about 76.6 µM), inactives show top-dose activity change, negative = inhibition, usual class: inhibitors. 390,000 compounds, 0.093% hits; note: % is set by controls: 0 for no effect and ±100 for the full control effect; nearly all actives have a fitted effect of over 65% in size
Target sequence (O75874 whole entry R132H, stated change not applied): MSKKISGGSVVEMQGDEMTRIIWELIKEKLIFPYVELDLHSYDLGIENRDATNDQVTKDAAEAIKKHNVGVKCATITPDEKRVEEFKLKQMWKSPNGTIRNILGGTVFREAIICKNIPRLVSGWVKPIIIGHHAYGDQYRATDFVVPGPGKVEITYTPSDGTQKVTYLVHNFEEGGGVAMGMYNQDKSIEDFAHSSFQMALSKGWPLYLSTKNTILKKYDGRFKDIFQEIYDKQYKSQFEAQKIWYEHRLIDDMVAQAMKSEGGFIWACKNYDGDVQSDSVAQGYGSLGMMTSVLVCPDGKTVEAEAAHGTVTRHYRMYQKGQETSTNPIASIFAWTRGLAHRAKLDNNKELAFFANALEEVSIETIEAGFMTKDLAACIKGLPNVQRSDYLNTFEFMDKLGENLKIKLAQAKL
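IDH1-R132H (0.5 ug/mL dispensed) in pH 7.5 Tris buffer was preincubated 30 min with compound, then given a substrate mix of 0.016 mM NADPH and 2 mM alpha-KG for 80 min at room temperature; remaining NADPH was read by diaphorase/resazurin fluorescence.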
ELG1 DNA repair – qHTS screen for small molecules that inhibit ELG1-dependent DNA repair in human embryonic kidney (HEK293T) cells expressing luciferase-tagged ELG1. HEK293T ELG1-luciferase reporter, luminescence, 16 h; DNA damage induced by 5-fluorouridine. Potency, µM (highest dose often 46.1 µM), for the others: at the highest dose activity change, negative = inhibition, most hits filed as inhibitors. 330,000 compounds, 2.3% hits. AID 504467, 2011; note: % is set by controls: 0 for no effect and ±100 for the full control effect; nearly all actives have a fitted effect of over 55% in size
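Cells (2,000 per well) received 5-fluorouridine plus test compound or DMSO and were incubated 16 hr at 37 °C, 5% CO2. Luciferase activity was read by luminescence 30 min after ONE-Glo addition; signal suppression marked inhibition of damage-induced ELG1 function.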
Nrf2 block – Nrf2 qHTS screen for inhibitors; A549 ARE-Fluc reporter, luciferase luminescence, 18-24 h; Potency, µM (doses to about 46 µM), inactives show at the highest dose activity change, negative = inhibition, most hits filed as inhibitors; 360,000 compounds, 2.1% hits; AID 504444, 2011; note: % is set by controls: 0 for no effect and ±100 for the full control effect; nearly all actives have a fitted effect of over 60% in size
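In this cell-based qHTS, ARE-driven firefly luciferase in A549 cells reports Nrf2 activity; the luminescent signal after BugLite lysis is the measured value, with a prior CellTiter-Fluor read for cell health.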
Nrf2 activator – qHTS of Nrf2 Activators; AREc32 ARE-luciferase reporter (MCF7-derived line), luminescence, 24 h; Potency, µM (top dose mostly 46.1 µM), without a hit: at the top dose activation, hits mostly activators; 410,000 compounds, 0.31% hits; AID 624171, 2012; note: % of control where 0% means no effect; nearly all actives have a fitted effect of over 65% in size
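AREc32_Fluc, 1000 cells/well, OPTI-MEM + 5% FBS, o/n 37 deg C 5% CO2; 23 nL cpd by pin tool, 24 hr; Steady-Glo 30 min RT, luminescence.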
A549 viability – Nrf2 qHTS screen for inhibitors: counterscreen for cytotoxicity; A549 ARE-Fluc cells, CellTiter-Fluor viability, 18-24 h; Potency, µM (titrated, usually from 46 µM), inactives show top-dose activity change, negative = cytotoxicity, most hits filed as inhibitors; 390,000 compounds, 0.16% hits; AID 504648, 2011; note: % is set by controls: 0 for no effect and ±100 for the full control effect
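A549 ARE_Fluc cells in 5% FBS OPTI-MEM were exposed to compounds in concentration-response for 18-24 h at 37 deg C. Viability was read by CellTiter-Fluor fluorescence (Ex 405/Em 525) after 30 min, before the luciferase read.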
The depositor's hits bear a star; [ ] = remark or other dose. Shown are actives, neighbours in structure and some others; about 3.8% of the full set was active somewhere. Calls come from the whole dose curve; as a rule, active = well fitted curve in the direction sought with a large enough effect; inconclusive = small, poorly fitted or top-dose-only effect, or another doubt; inactive = no such curve, though single readings can be large; an effect the other way counts as inactive or inconclusive. Potency is the fitted concentration of half-maximal effect.

Results for O=C(Nc1ccccc1F)c1cc(Cl)sc1Cl ?
IDH1 R132H inh: 1%; ELG1 DNA repair: 21%; Nrf2 block: inconclusive; Nrf2 activator: inconclusive; A549 viability: 6%

How did C=CCN(c1ccc(C(=O)Nc2ccc3c(c2)n(C)c(=O)n3C)cc1)S(C)(=O)=O do in these assays?
IDH1 R132H inh: 9%; ELG1 DNA repair: inconclusive; Nrf2 block: 2%; Nrf2 activator: 21%; A549 viability: 7%

What do the screens show for `COc1cc(/C=C/c2nc(C#N)c(N3CCN(C)CC3)o2)cc(OC)c1OC`?
IDH1 R132H inh: 15%; Nrf2 block: 2%; Nrf2 activator: 3%; A549 viability: -17%

What do the screens show for `Cc1cc(N2CCCCC2)nc2ccc(NC(=O)c3ccc(Br)o3)cc12`?
IDH1 R132H inh: 9%; ELG1 DNA repair: inconclusive; Nrf2 block: 21µM*; Nrf2 activator: 0%; A549 viability: inconclusive

Results for Cc1ccc(C(=O)Cn2ncsc2=N)cc1 ?
IDH1 R132H inh: 4%; ELG1 DNA repair: inconclusive; Nrf2 block: inconclusive; Nrf2 activator: 3%; A549 viability: -16%

Results for O=C(Nc1ccc2oc(-c3cccnc3)nc2c1)c1ccc(-c2ccccc2)o1 ?
IDH1 R132H inh: 2%; Nrf2 block: 13µM*; Nrf2 activator: 9%; A549 viability: -6%

Results for CC(C)C(=O)OCc1cn(-c2ccc(Cl)c(Cl)c2)nn1 ?
IDH1 R132H inh: -3%; ELG1 DNA repair: -1%; Nrf2 block: -9%; Nrf2 activator: 0%; A549 viability: 1%

How did CCOc1ccccc1OCCCC(=O)Nc1ccc(Cl)c(S(=O)(=O)N2CCOCC2)c1 do in these assays?
IDH1 R132H inh: -4%; ELG1 DNA repair: inconclusive; Nrf2 block: 16µM*; Nrf2 activator: 4%; A549 viability: -12%

How did COc1ccc(CCNCc2c(C(=O)O)c(C)n(Cc3c(F)cccc3Cl)c2C)cc1OC do in these assays?
IDH1 R132H inh: 9%; Nrf2 block: inconclusive; Nrf2 activator: 1%; A549 viability: 7%

How did CCOc1ccc(N(C)S(=O)(=O)c2ccc(C)c(C(=O)NCc3ccccc3OC)c2)cc1 do in these assays?
IDH1 R132H inh: 22%; ELG1 DNA repair: inconclusive; Nrf2 block: 23µM*; Nrf2 activator: 0%; A549 viability: 0%

What do the screens show for `Cc1cc(Nc2cccc(Cl)c2)nc2ccc(NC(=O)Cc3c(F)cccc3Cl)cc12`?
IDH1 R132H inh: -1%; Nrf2 block: -28%; Nrf2 activator: 3%; A549 viability: -10%

How did COc1ccc(Cl)cc1C(=O)Nc1ccc2nc(Nc3cccc(Cl)c3)cc(C)c2c1 do in these assays?
IDH1 R132H inh: -4%; Nrf2 block: 5%; Nrf2 activator: 0%; A549 viability: -2%

What do the screens show for `COc1ccc(C(=O)COC(=O)CN2CC(=O)Oc3ccccc32)cc1Br`?
IDH1 R132H inh: 3%; ELG1 DNA repair: -1%; Nrf2 block: 0%; Nrf2 activator: 14µM*; A549 viability: -19%

What do the screens show for `O=C(O)c1cc(-c2ccccc2)c(N2CCOCC2)s1`?
IDH1 R132H inh: 7%; ELG1 DNA repair: 1%; Nrf2 block: 23%; Nrf2 activator: 0%; A549 viability: 8%

What do the screens show for `COc1cccc(C2c3c(ncn(-c4cccc(C)c4)c3=N)Oc3ccc4ccccc4c32)c1` (stereo not drawn)?
Nrf2 block: 4%; A549 viability: -2%

How did Cc1ccccc1OCC(=O)Nc1ccncc1 do in these assays?
IDH1 R132H inh: -8%; ELG1 DNA repair: inconclusive; Nrf2 block: inconclusive; Nrf2 activator: 0%; A549 viability: 1%

How did CN1CCC(=O)N(C(CSc2ccc(Br)cc2)Cc2ccccc2)CC1 (stereo not drawn) do in these assays?
Nrf2 block: 7%; A549 viability: 4%

Results for CCc1ccc(-c2csc(NC(=O)C3=NN(c4ccccc4)C(=O)CC3)n2)cc1 ?
IDH1 R132H inh: -7%; ELG1 DNA repair: inconclusive; Nrf2 block: 18µM*; Nrf2 activator: 4%; A549 viability: -3%

Results for COc1ccc(Cn2ncc3c4sc(C)cc4n(C)c3c2=O)cc1 ?
Nrf2 block: 2%; A549 viability: -4%

What do the screens show for `CCc1ccc(C(=O)COC(=O)c2cc([N+](=O)[O-])ccc2NCCO)cc1`?
IDH1 R132H inh: -5%; ELG1 DNA repair: 15µM*; Nrf2 block: 7.3µM*; Nrf2 activator: 3%; A549 viability: 15µM*

Results for CC(=O)c1cccc(NC(=O)c2noc3c2CCCC3)c1 ?
IDH1 R132H inh: 19%; Nrf2 block: inconclusive; Nrf2 activator: 5%; A549 viability: 0%

Results for Cc1c(Cl)cccc1NC(=O)N1CCOc2ccccc21 ?
IDH1 R132H inh: 13%; Nrf2 block: 17%; Nrf2 activator: -1%; A549 viability: 12%

Results for Cc1cc(OC(=O)N2CCOCC2)cc(C)c1Cl ?
IDH1 R132H inh: 4%; Nrf2 block: -4%; Nrf2 activator: 0%; A549 viability: 1%

Results for COc1ccc(Br)cc1Cn1nnc(C(=O)Nc2ccc(C)cc2C)c1N ?
IDH1 R132H inh: 7%; Nrf2 block: 16µM*; Nrf2 activator: 0%; A549 viability: -25%

How did CCOC(=O)c1cnn2c(C(F)(F)F)cc(-c3ccc(Br)cc3)nc12 do in these assays?
IDH1 R132H inh: 4%; Nrf2 activator: 3%; A549 viability: 2%

Results for O=C(NC(=S)Nc1cccc(NC(=S)NC(=O)c2ccco2)n1)c1ccco1 ?
IDH1 R132H inh: 7%; ELG1 DNA repair: 14%; Nrf2 block: 24%; Nrf2 activator: 6.3µM*; A549 viability: 7%

What do the screens show for `COc1ccc(-c2csc3ncnc(N4CCN(c5cccc(OC)c5)CC4)c23)cc1`?
IDH1 R132H inh: 3%; ELG1 DNA repair: 6.5µM*; Nrf2 block: -11%; Nrf2 activator: 0%; A549 viability: 8%

How did Cc1cc(C)nc(SC2=CS(=O)(=O)c3ccccc32)n1 do in these assays?
IDH1 R132H inh: 0%; ELG1 DNA repair: inconclusive; Nrf2 block: inconclusive; Nrf2 activator: inconclusive; A549 viability: -15%

How did COc1ccc(C(=O)Nc2ccc(C(=O)c3ccccc3)cc2)cc1 do in these assays?
IDH1 R132H inh: 25%; Nrf2 block: 9.2µM*; Nrf2 activator: 0%; A549 viability: -6%

How did Cc1cn2c(=O)cc(COc3ccc(NC(=O)COc4ccccc4)cc3)nc2s1 do in these assays?
IDH1 R132H inh: -9%; Nrf2 block: 29%; Nrf2 activator: 1%; A549 viability: 0%

Results for COc1ccc(OC)c(Nc2nc(-c3sc(N)nc3C)cs2)c1 ?
IDH1 R132H inh: -5%; ELG1 DNA repair: 12µM*; Nrf2 block: -25%; Nrf2 activator: 4%; A549 viability: -11%

Assay outcomes from PubChem.
